Rows were chosen to be rich in hits. Some 19% of all compounds tested hit in one or more screens of this group.
HT1080NT lethal: qHTS for induction of synthetic lethality in tumor cells producing 2HG: qHTS for the HT-1080-NT fibrosarcoma cell line. AID 686970, 2013. HT-1080-NT fibrosarcoma viability, CellTiter-Glo ATP luminescence, 48 h. actives 1.6% (n = 360,000). Potency, µM (highest dose often 46.1 µM), hits mostly cytotoxic;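 note: NT is the 2HG producing partner of a matched IDH1 knockdown line; nearly all actives have a fitted effect of over 55% in size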
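Viability of the 2HG-overproducing fibrosarcoma line after 48 hours of compound exposure at 37 degrees C was determined by luminescence with CellTiter-Glo, and concentration-effect curves were then fitted and categorized.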
IL-1B inflam inh: qHTS for Inhibitors of Inflammasome Signaling: IL-1-beta AlphaLISA Primary Screen; THP-1 LPS/ATP IL-1B secretion, AlphaLISA, 16 h; active compounds read low; AID 743279, 2014; activity change, % at 57.5 µM; actives 4.7% (n = 360,000); in the data active = activity change below about -50%; inconclusive = mostly about -30% to -49%
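Secreted IL-1B measured by AlphaLISA bead assay after 16 h compound exposure of THP-1 cells; compounds (final up to 57.5 uM) added 1 h before LPS (250 ng/mL) and ATP (1.25 mM) stimulation; lower signal means less secretion.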
DT40 TDP1 CPT: qHTS for Inhibitors of human tyrosyl-DNA phosphodiesterase 1 (TDP1): qHTS in cells in presence of CPT | chicken DT40 Tdp1-/-;hTDP1 cells + 20 nM CPT, ATP luminescence, 48 h | Potency, µM (series often up to 46.2 µM), most hits filed as inhibitors | actives 12% (n = 420,000) | AID 686979, 2013; note: nearly all actives have a fitted effect of over 55% in size
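Chicken DT40 Tdp1-/- cells complemented with human TDP1, 400 cells/well, exposed to compounds plus 20 nM camptothecin for at least 48 h at 37 C; viability read as ATP content by CellTiter-Glo luminescence.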
DT40 TDP1 no CPT: qHTS for Inhibitors of human tyrosyl-DNA phosphodiesterase 1 (TDP1): qHTS in cells in absence of CPT. actives 15% (n = 420,000). DT40 Tdp1-/- hTDP1 cells, no CPT, ATP luminescence, 48 h. Potency, µM (titrated, usually from 46.2 µM), hits mostly inhibitors; note: nearly all actives have a fitted effect of over 55% in size
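Seeded 400 DT40-hTDP1 cells/well (vehicle DMSO, no 20 nM CPT); pinned compounds; ≥48 hr at 37 °C; CellTiter-Glo luminescence as viability measure.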
HT1080 IDH1KD tx: qHTS for induction of synthetic lethality in tumor cells producing 2HG: qHTS for the HT-1080-IDH1KD cell line; HT-1080 IDH1 knockdown viability, ATP luminescence, 48 h; Potency, µM (titrated, usually from 46.1 µM), hits mostly cytotoxic; actives 2% (n = 360,000); AID 686971, 2013
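HT-1080-IDH1KD cells (IDH1 knocked down), 750/well in RPMI with 5% FBS, treated with compound 48 h at 37 degrees C. Viability by CellTiter-Glo luminescence, normalised to DMSO and no-cell wells; concentration-response curves classed.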
Hits are given with their value; i = inactive; ? = inconclusive; nt = no result shown; ! = not active in a repeat. Unless noted, calls come from the whole dose curve; as a rule, active = well fitted curve in the direction sought with a large enough effect; inconclusive = small, poorly fitted or top-dose-only effect, or another doubt; inactive = no such curve, though single readings can be large; an effect the other way counts as inactive or inconclusive.

SMILES	HT1080NT lethal	IL-1B inflam inh	DT40 TDP1 CPT	DT40 TDP1 no CPT	HT1080 IDH1KD tx
O=C(NCc1ccc(Cl)cc1)c1cc2cccc3c2n1CCS3	nt	nt	?	16.4µM	nt
CCOC(=O)c1sc(=S)n(-c2ccccc2)c1NC(C)=O	i	i	i	i	i
COc1ccc(-n2c(N3CCN(C)CC3)nc3sc4c(c3c2=O)CCCCC4)cc1	i	i	23µM	15µM	i
COc1ccc(S(=O)(=O)N2CCC[C@H]2C(=O)N2CCC[C@H]2C(=O)NCc2ccccc2)cc1C	i	i	?	?	i
COc1ccc(-c2noc(CSCC(=O)Nc3ccc(C)cc3Br)n2)cc1OC	nt	nt	i	i	nt
O=C(CN(Cc1ccc(Br)cc1)S(=O)(=O)c1ccccc1)NCc1cccnc1	i	i	?	?	i
O=C(CN1CCN(C(=O)C2COc3ccccc3O2)CC1)Nc1ccccc1 (stereo not given)	i	i	i	i	i
Cc1cccc(COCC(Cc2ccccc2)N2CCN(C(=O)c3cccc(C)c3)CCC2=O)c1 (stereo not given)	i	i	?	?	i
CN(C)c1ccc(/C=C/c2c(F)cnc3ccccc23)cc1	nt	nt	7.94µM	3.16µM	nt
Cc1ccccc1SC1CCN(Cc2nc(C3CC3)no2)CC1	i	i	i	i	i
O=C(NC(=S)Nc1ccccc1C(=O)O)c1cncc(Br)c1	i	i	?	?	i
O=C(NCc1ccc(N2CCCC2=O)cc1)c1cc(COc2c(F)cccc2F)on1	i	i	?	?	i
CC(=O)N/C(=C\c1ccccc1)C(=O)OCc1cccc(S(=O)(=O)N(C)C)c1	i	i	16µM	?	i
COc1ccc(-c2nc3ccccc3[nH]2)cc1	10µM	i	10µM	13µM	11µM
Cn1c(N)c(C(=O)CSc2nn(-c3ccc(F)cc3)c(=S)s2)c(=O)n(C)c1=O	i	i	20.6µM	23.1µM	i
Cc1cccc(N=C2NC(=O)/C(=C/C=C/c3ccco3)S2)c1C	i	i	?	16.4µM	?
O=C(OCc1ccccc1F)c1cc(S(=O)(=O)N2CCCCC2)ccc1N1CCOCC1	i	i	?	?	i
Cc1cccc(C)c1NC(=O)c1ccc(OCc2c(C)noc2C)cc1	i	i	?	16.4µM	i
CN(C(=O)c1ccco1)c1nc(CC(=O)Nc2ccccc2)cs1	i	i	i	?	i
COc1ccc(OC)c(NC2=C(Cl)C(=O)N(Cc3ccccc3)C2=O)c1	i	-165	?	?	?
CCc1ccccc1NC(=O)c1ccc(CN2CCC(Cc3ccccc3)CC2)cc1	20.6µM	-79.5	?	?	?
Cc1ccc(N(CC(=O)NCC2CCCO2)C(=O)CCC(=O)Nc2nccs2)cc1 (stereo not given)	i	i	i	i	i
COc1ccc(-n2nc(C(=O)NCCc3ccc(OC)c(OC)c3)c3c4ccccc4n(C)c3c2=O)cc1	nt	nt	16.4µM	14.6µM	nt
COc1ccc2c(O)c(-c3c(C)cc(C)cc3C)c(=O)[nH]c2c1	i	nt	i	?	i
N#C/C(=C/c1ccc(O)c(O)c1)C(=O)NCc1ccc(Cl)cc1	?	i	26µM	?	?
SMILES	HT1080NT lethal	IL-1B inflam inh	DT40 TDP1 CPT	DT40 TDP1 no CPT	HT1080 IDH1KD tx
CC(C)(C)c1cc(NC(=O)c2cc(F)c(F)c(F)c2F)no1	i	i	29µM	?	i
COc1cc2c(cc1OC)C(C)N(C(=O)Cn1ncc3c1-c1ccccc1OC3)CC2 (stereo not given)	i	i	?	?	i
Cc1cccc(-n2c(SCC(=O)Nc3ccccc3Cl)nc3n[nH]c(C)c3c2=N)c1	nt	nt	14.6µM	20.6µM	nt
COc1ccc(OC)c(NC2=C(c3ccccc3)C(=O)c3ccccc32)c1	nt	nt	1.5µM	1µM	nt
Cc1cc(C(=O)NCc2nc(-c3ccccc3NC(=O)C3CCCO3)oc2C)nc(C)n1 (stereo not given)	nt	nt	i	i	nt
COc1ccc(/C=C/C(=O)c2ccccc2O)cc1CN1CCOCC1	?	i	16.4µM	?	?
CCc1nn(C(CC)C(=O)NCc2ccc(F)cc2)c(=O)c2cc3occc3n12 (stereo not given)	nt	nt	?	i	nt
COCc1ccc(C(=O)NC2CCCc3c2cnn3-c2cc(C)cc(C)c2)s1 (stereo not given)	?	i	?	21µM	?
O=[N+]([O-])c1cccc(S(=O)(=O)NCCCn2ccnc2)c1	?	i	i	i	i
COCc1cc(C)nc(OCC(=O)N/N=C/c2ccc(C)cc2)c1C#N	i	i	11.6µM	9.2µM	?
COc1ccc(C(CNC(=O)c2oc3ccc(OC)cc3c2C)N2CCCC2)cc1 (stereo not given)	?	?	23µM	16µM	i
COc1cc(/C=N/NC(N)=O)ccc1OCC(=O)Nc1cc(C)c(C)cc1Br	i	i	i	i	i
CCCc1cc(=O)oc2c(C)c(OCC(=O)Nc3ccc(CN4CCOCC4)cc3)ccc12	i	i	15µM	?	i
O=C(Nc1cccc(-n2cccn2)c1)C1CCCN(Cc2ccccc2F)C1 (stereo not given)	i	i	21µM	?	i
Cc1cc(C)c(Cn2c3ccccc3c3cnn(CC(=O)NCCC4=CCCCC4)c(=O)c32)c(C)c1	nt	nt	20.6µM	16.4µM	nt
CC(C)(C)OC(=O)C[C@@H]1C/C=C\C[C@H](CC(=O)N(CCO)Cc2ccccc2)C(=O)NC[C@H](c2ccccc2)OC1=O	i	i	?	?	i
Cc1ccc(S(=O)(=O)N/N=C\c2ccccc2OCc2ccccc2)cc1	?	i	?	18.4µM	?
O=C1N=C(N2CCCCC2)S/C1=C\c1ccncc1	i	-52.0	i	i	i
CCNC(=O)/C(C#N)=C/c1c(N2CCN(c3ccc(OC)cc3)CC2)nc2c(C)cccn2c1=O	i	-61.6	?	20.6µM	i
CCN(CC)c1ccc(NC(=O)CSc2ccsc2[N+](=O)[O-])c(C)c1	i	i	?	18µM	i
N#C/C(=C\c1ccc(N2CCOCC2)o1)c1nc2ccccc2[nH]1	?	i	?	23.1µM	?
CCOc1cc(CNc2ccc3c(c2)CCC3)ccc1O	i	i	?	23.1µM	i
Cc1noc(/C=C/c2ccc(-c3ccccc3Cl)o2)c1[N+](=O)[O-]	i	i	i	?	i
COc1cc2ccccc2cc1C(=O)Nc1ccccc1N1CCCC1	i	i	?	?	i

Source: PubChem BioAssay (National Center for Advancing Translational Sciences (NCATS))
